Here are results for 40 compounds from PubChem BioAssay (NCI).

About 79,000 compounds went through this panel and 15% of them were active in at least one assay; those are over-represented in the sample as a whole. Values without a mark were called inactive. Active and inactive are the calls of the source. Cut-off read from the data, not from the text of the source: active = growth inhibition above about 70%; inactive = the rest.

Test [1] is described as follows: NCI Yeast Anticancer Drug Screen. Data for the rad50 strain (AID 155).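 Note: 0% = growth of vehicle-only cultures of the same strain.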 Conditions: S. cerevisiae rad50 strain growth inhibition; at 50.0 µM; stronger effect = higher value. A digest of the protocol:
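Genetically altered yeast (DNA repair pathway); compound treatment; growth inhibition vs vehicle ctrl.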

The nature of test [2]: NCI Yeast Anticancer Drug Screen. Data for the mec2-1 strain (AID 157). Conditions: S. cerevisiae mec2-1 strain, at 50.0 µM, stronger effect = higher value. A digest of the protocol:
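Test agents were screened against the mec2-1 yeast strain, with defined DNA repair or cell cycle alteration. Growth was scored as inhibition against vehicle-only controls.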

A short description of test [3]: NCI Yeast Anticancer Drug Screen. Data for the sgs1 mgt1 strain (AID 161).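 Note: 0% = growth of cultures given vehicle only.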 Conditions: S. cerevisiae sgs1 mgt1 strain, at 50.0 µM, stronger effect = higher value. The gist of the method:
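Genetically altered yeast, compound exposure, growth inhibition relative to vehicle.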

Test [4] in a line: NCI Yeast Anticancer Drug Screen. Data for the cln2 rad14 strain (AID 165).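 Note: 0% = growth equal to vehicle treated cultures.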 Conditions: S. cerevisiae cln2 rad14 strain, at 50.0 µM, stronger effect = higher value. The gist of the method: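 Growth of compound-exposed yeast (cln2 rad14 genotype) measured and expressed as inhibition relative to vehicle.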
Test [5] can be described thus: NCI Yeast Anticancer Drug Screen. Data for the bub3 strain (AID 167). Conditions: S. cerevisiae bub3 mutant strain, at 50.0 µM, stronger effect = higher value. A digest of the protocol: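 Yeast carrying a defined mutation is treated with each compound, and growth is compared with that of vehicle-exposed cells to give inhibition.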
Test [6] in a line: NCI Yeast Anticancer Drug Screen. Data for the mlh1 rad18 strain (AID 175). Conditions: S. cerevisiae mlh1 rad18 strain growth inhibition; at 50.0 µM; stronger effect = higher value. A digest of the protocol: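 In this whole-cell yeast screen, a strain with altered DNA damage repair is challenged with compound, and its growth is measured against matched vehicle-treated controls.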

Take `CCCCNC(=O)c1cc2c(cc1Cl)Sc1nccn1S2(=O)=O`: the growth inhibition in test [1] was -1.1%; in test [2] it was -0.3%; in test [3], 1.35%; in test [4], 9.2%; in test [5] it was 43.9%; in test [6], 28.6%.
In the case of `CCOCCOC(=O)C1CCC(=O)N1CN(C(C)=O)c1cc(OC)ccc1OC` (stereo not given), the growth inhibition in test [1] is -17.9%; in test [2] it was -3.6%; in test [3], -30.9%; in test [4], 6.1%; in test [5] it was -0.5%; in test [6], -39.5%.
Regarding `COC1N(c2ccccc2)CCN1c1ccccc1`, the growth inhibition in test [1] is 3.05%; in test [2] it was 6.1%; in test [3] it was -23.2%; in test [4] it was 4.75%; in test [5] it was 5.55%; in test [6] it was 8.3%.
As for `O=C(NCc1ccco1)Nc1ccccc1Cl`, the growth inhibition in test [1] is -24.9%; in test [2] it was -0.2%; in test [3] it was -6.2%; in test [4], 45.8%; in test [5] it was 4.25%; in test [6] it was -11%.
With `C=C1C(=O)O[C@H]2[C@@H](O)[C@H](C)CCC[C@]3(C)O[C@H]3CC[C@@]3(C)O[C@@H]3C[C@@H]12`, the growth inhibition in test [1] was 19.4%; in test [2], 37.2%; in test [3], 70.5% (active); in test [4], 41.8%; in test [5], 61.1%; in test [6], 58.2%.
With `CCCCCCCC/C=C/CCCCCC1CCCC(C)N1` (stereo not given), the growth inhibition in test [1] is 26.9%; in test [2], -20.6%; in test [3], 2.3%; in test [4] it was 3.65%; in test [5], -11.2%; in test [6], -2.55%.
As for `COc1ccc(C2C3=CONC3CC3CCCCC32)cc1` (stereo not given), the growth inhibition in test [1] was 4.5%; in test [2] it was -34.5%; in test [3], -0.4%; in test [4], 8.25%; in test [5], 6.25%; in test [6], 6.5%.
In the case of `O=C1c2cc3ccccc3cc2NC(O)c2cccn21` (stereo not given), the growth inhibition in test [1] was 9.4%; in test [2], 4.6%; in test [3] it was 1.15%; in test [4], 27.4%; in test [5], 13.4%; in test [6], 13.2%.
Take `Oc1ccc(C2CCCC2)cc1`: the growth inhibition in test [1] is -9.15%; in test [2], -30.1%; in test [3], -22.1%; in test [4] it was -14.7%; in test [5], -12.7%; in test [6], -17.4%.
Take `CCN1CCCC(Nc2nc(Nc3ccc(Cl)c(Cl)c3)nc3ccc(Cl)cc23)C1` (stereo not given): the growth inhibition in test [1] is 99.2% (active); in test [2] it was 99.7% (active); in test [3], 99.7% (active); in test [4] it was 99.5% (active); in test [5], 99.4% (active); in test [6] it was 99.5% (active).
Turning to `CCN(CC)CCOc1ccccc1C(C)C`, the growth inhibition is 14.6% in test [1]; 7.5% in test [2]; 17.1% in test [3]; 19.5% in test [4]; 4% in test [5]; 25.1% in test [6].
For the compound `c1ccc(CN2CCCCC(Sc3ccccc3)CC2)cc1` (stereo not given), the growth inhibition in test [1] was 90.2% (active); in test [2], 93.8% (active); in test [3] it was 92.2% (active); in test [4], 90.5% (active); in test [5], 89.7% (active); in test [6], 90.9% (active).
`CC(C)=CC(=O)OC1C2C(CC(C)C3C(O)CC(=O)C13C)OC(=O)C2C` (stereo not given): the growth inhibition is -0.3% in test [1]; -44.3% in test [2]; -0.2% in test [3]; 17.8% in test [4]; -27.9% in test [5]; -16.9% in test [6].
Consider `NC(=O)COc1ccc(Br)cc1Br`, for which the growth inhibition in test [1] was -0.1%; in test [2], -3.15%; in test [3], -12.7%; in test [4] it was 13.6%; in test [5], -6.3%; in test [6] it was 11.8%.
Regarding `O=[N+]([O-])c1ccc(NCn2c(=S)sc3ccccc32)cc1`, the growth inhibition is 13.7% in test [1]; -27% in test [2]; 11.4% in test [3]; 2.15% in test [4]; 2.8% in test [5]; 3.6% in test [6].
Regarding `COC(=O)C1N=CSCC1(C)O` (stereo not given), the growth inhibition was -4.8% in test [1]; 15.3% in test [2]; -25.9% in test [3]; 12.5% in test [4]; -2.45% in test [5]; -16.4% in test [6].
With `O=C(Nc1cccc([N+](=O)[O-])c1)C1C(=O)N(c2cccc([N+](=O)[O-])c2)C(=O)/C1=N/O` (stereo not given), the growth inhibition was -16.8% in test [1]; -7.4% in test [2]; -24.8% in test [3]; -50.4% in test [4]; 0.1% in test [5]; -3.5% in test [6].
For the compound `CC(C)C(C)NC(=O)C(C)(C)C(C)(C)C` (stereo not given), the growth inhibition in test [1] is -4.85%; in test [2], -6.35%; in test [3] it was 10.6%; in test [4], -11.2%; in test [5], -0.7%; in test [6] it was -5.55%.
`CCCCCCCCCCc1c2nc(c(CCCCCCCCCC)c3ccc([nH]3)c(CCCCCCCCCC)c3ccc([nH]3)c(CCCCCCCCCC)c3nc1C=C3)C=C2`: the growth inhibition in test [1] was -18.1%; in test [2], -11.9%; in test [3], -5.95%; in test [4], 23.4%; in test [5], 6%; in test [6] it was -63.7%.
Take `CCN(CC)c1ccccc1C`: the growth inhibition in test [1] was 21.1%; in test [2], 9.9%; in test [3], -5.2%; in test [4], -4.95%; in test [5], 2.25%; in test [6], -0.2%.
Turning to `N#CCCCOc1ccccc1`, the growth inhibition was -14.2% in test [1]; -13.6% in test [2]; 16.4% in test [3]; -6.7% in test [4]; -2.05% in test [5]; 5.4% in test [6].
Regarding `O=C(COCC(=O)N/N=C/c1c(O)ccc2ccccc12)N/N=C/c1c(O)ccc2ccccc12`, the growth inhibition in test [1] was -2%; in test [2] it was -13%; in test [3], -5.25%; in test [4], -8.25%; in test [5], -1%; in test [6] it was 6.9%.
On to `CCC(C)(C)c1ccccc1`, for which the growth inhibition in test [1] was 13.2%; in test [2] it was 6%; in test [3], 20%; in test [4], 10.9%; in test [5] it was 8.95%; in test [6] it was 15.3%.
In the case of `O=C(NC(=S)Nc1ccc(Cl)c(Cl)c1)c1cccc([N+](=O)[O-])c1`, the growth inhibition was -6.45% in test [1]; 3.35% in test [2]; 10.9% in test [3]; 0.65% in test [4]; -3.2% in test [5]; 5.7% in test [6].
With `CC(=O)Nc1ccc(SC#N)c2c(NC(C)=O)cccc12`, the growth inhibition in test [1] was 44.6%; in test [2], 27.5%; in test [3], 56.5%; in test [4], 27.6%; in test [5] it was 30.4%; in test [6], 47.7%.
In the case of `O=C(NC(=O)c1c(F)cccc1F)Nc1ccc(Cl)nc1`, the growth inhibition is 8.75% in test [1]; 5.95% in test [2]; -0.2% in test [3]; 2.3% in test [4]; 21.9% in test [5]; 10.1% in test [6].
`CC1(C)OC(=O)C(C)(C)OC1=O`: the growth inhibition in test [1] was -11.7%; in test [2], -5%; in test [3], 7.05%; in test [4], 12.3%; in test [5], 8.4%; in test [6] it was -3.15%.
With `CC1CCC2CC(=O)C(Br)CC2(C)C1C` (stereo not given), the growth inhibition in test [1] is 23.6%; in test [2], -8.95%; in test [3] it was 9.75%; in test [4], -5.35%; in test [5], -3.95%; in test [6], 7.45%.
With `CCCC(O)CN` (stereo not given), the growth inhibition in test [1] is -5.65%; in test [2], 18.2%; in test [3] it was -12.7%; in test [4], 9.4%; in test [5], -0.85%; in test [6], 24.9%.
Turning to `CCOC(=O)CCCNc1cc(OC)cc2cccnc12`, the growth inhibition in test [1] is -7.4%; in test [2] it was -23.9%; in test [3] it was -2.6%; in test [4], -48.8%; in test [5], 19.8%; in test [6], -8.7%.
In the case of `C[C@H](CCc1nc(C#N)c(N)o1)[C@H]1CC[C@H]2[C@@H]3[C@@H](O)CC4C[C@@H](O)CC[C@]4(C)[C@H]3C[C@@H](O)[C@]12C` (stereo not given in full), the growth inhibition was 26.4% in test [1]; 9.8% in test [2]; 10.7% in test [3]; 9.55% in test [4]; -9.1% in test [5]; -2.85% in test [6].
As for `Nc1nc(Cl)cc(NCCCNc2cc(Cl)nc(N)n2)n1`, the growth inhibition in test [1] was -1.55%; in test [2] it was 6.55%; in test [3], 13.3%; in test [4], 1.15%; in test [5], 3.65%; in test [6], 4.35%.
As to `CN(C)Cn1c2ccccc2c2ccccc21`, the growth inhibition was -2.05% in test [1]; -1.1% in test [2]; 3.9% in test [3]; 0.1% in test [4]; -0.8% in test [5]; -12.4% in test [6].
Take `Cc1ccc(S(=O)(=O)CCCCS(=O)(=O)c2ccc(C)cc2)cc1`: the growth inhibition in test [1] was 1.8%; in test [2], 4.35%; in test [3], -7.1%; in test [4], -62.4%; in test [5] it was -27.2%; in test [6] it was 2.3%.
On to `CSCCC(NC(=O)c1c(Cl)ccc(Cl)c1Cl)C(=O)O` (stereo not given), for which the growth inhibition in test [1] is -8.45%; in test [2] it was -0.75%; in test [3], 18.6%; in test [4], -18.6%; in test [5], 0.6%; in test [6] it was -16.4%.
As to `Cc1cc(C)nc(NS(=O)(=O)c2ccc(Nc3c4ccccc4nc4c(C(=O)Nc5ccc(S(=O)(=O)Nc6cc(C)on6)cc5)cccc34)cc2)n1`, the growth inhibition in test [1] is 28.8%; in test [2] it was 17.6%; in test [3] it was 32.2%; in test [4], 31.7%; in test [5], 11.4%; in test [6], 38.9%.
As to `c1ccc2c(c1)NCCOCCNc1ccccc1OCCNCCO2`, the growth inhibition in test [1] is -1.5%; in test [2] it was 36.5%; in test [3], 14.1%; in test [4] it was -4.1%; in test [5] it was 30.1%; in test [6] it was 6.75%.
On to `O=C(O)C1C2OC3C(OC(=O)C31)C2Cl` (stereo not given), for which the growth inhibition was -4.5% in test [1]; 6% in test [2]; 9.85% in test [3]; -14.3% in test [4]; -6.5% in test [5]; -12.3% in test [6].
Regarding `CC1=C(C)CP(=O)(c2ccccc2)C1`, the growth inhibition in test [1] is 16.6%; in test [2] it was -5.2%; in test [3] it was -0.7%; in test [4] it was -8.65%; in test [5] it was -3.9%; in test [6] it was -35.4%.
With `O=C(O)C(SSC(C(=O)O)(c1ccccc1)c1ccccc1)(c1ccccc1)c1ccccc1`, the growth inhibition is 71.8% (active) in test [1]; 21.5% in test [2]; 54.6% in test [3]; 36% in test [4]; 12% in test [5]; 38% in test [6].
